Bioassay records as filed in PubChem.
NR3A LBD binder: NR3A (human) ligand-binding domain modulation | NR3A LBD differential scanning fluorimetry, Tm shift; 0% = protein alone, 100% = glycine-bound protein | Tm shift relative to glycine control, % at 25 µM | AID 1259313 | 2.5% of 340,000 active;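 active means melting temperature shift of at least 10% of the positive control shift, at one fixed dose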
Cardio protect: myocardial damage modulation in H9c2 cells | protection from H2O2 cell death, % at 20 µM | 0.63% of 360,000 active | H9c2 cardiomyocytes, H2O2 injury protection, ATPLite, 2 h;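 active means compounds giving at least 50% protection of heart cells from peroxide-induced death in the single-dose screen, raw or plate-pattern-corrected value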;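 further: 0% = DMSO wells with peroxide and 100% = DMSO wells without peroxide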
AI-2 QS modul: modulators of Vibrio harveyi AI-2 quorum sensing system; 0.4% of 300,000 active; activity change, % at 7.5 µM; AID 2094; Vibrio harveyi JMH597 AI-2 luminescence/OD600 ratio, 9 h; hits give low values; strain lacks LuxN and CqsS sensors; 0 = neutral-control median; in the data active means activity change below about -75%, passing the limit was not always enough;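 further: luminescence divided by OD600 gain over 9 h not by final OD600 alone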
Mot1-301 SUMO: SUMOylation pathway inhibition by Mot1-301 growth rescue; growth rescue, % at 18.8 µM; 1% of 320,000 active; S. cerevisiae Mot1-301 growth rescue, ATP luminescence, 38.5C; percent above DMSO median, 100 means doubled;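 active means every valid replicate shows activation above 250% relative to neutral control wells; inactive means the rest, any valid replicate at or below 250%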;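 further: OY570 slx delta 5 strain wells were the positive control but not used for scaling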
NTR1 agonist: NTR1 (human) agonism; P30989; NTR1-U2OS beta-arrestin-GFP spot imaging, agonist mode; activation, % at 20 µM; 0.17% of 330,000 active;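 active means activation at or above 40% of the spot to cytoplasm intensity ratio, with at least 20 cells analyzed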;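 further: 0% = DMSO without peptide and 100% = 100 nM NTR1 peptide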
Target sequence (P30989 whole entry, looked up): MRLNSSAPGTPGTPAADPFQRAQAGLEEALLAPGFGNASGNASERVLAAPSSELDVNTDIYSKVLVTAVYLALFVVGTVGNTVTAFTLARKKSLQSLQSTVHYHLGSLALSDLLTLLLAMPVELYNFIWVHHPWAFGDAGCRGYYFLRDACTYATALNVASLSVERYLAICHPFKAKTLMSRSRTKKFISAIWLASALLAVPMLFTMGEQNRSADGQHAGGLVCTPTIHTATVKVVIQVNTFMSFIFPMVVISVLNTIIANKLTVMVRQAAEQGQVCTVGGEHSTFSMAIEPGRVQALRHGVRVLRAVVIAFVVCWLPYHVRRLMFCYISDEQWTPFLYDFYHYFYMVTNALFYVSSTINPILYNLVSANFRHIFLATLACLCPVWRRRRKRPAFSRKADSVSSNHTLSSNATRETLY
AHR activator: activates the human aryl hydrocarbon receptor; AID 2796; P35869; 2.5% of 320,000 active; activation, % at 5 µM; AHR-responsive luciferase reporter cells, luminescence; in the data active means activation above about 47%;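 further: 0% = vehicle wells and 100% = reference agonist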
* marks the source's active call; other numbers are inactive results; / = not tested or not shown. An excerpt weighted towards active compounds, which were near 6.2% of everything screened.

SMILES	NR3A LBD binder	Cardio protect	AI-2 QS modul	Mot1-301 SUMO	NTR1 agonist	AHR activator
CN(C)CCN1CCN(C2CN(C3CCCC3)S(=O)(=O)C2)CC1 (stereo not drawn)	/	4	/	/	/	/
O=C(Nc1ccc(S(=O)(=O)N2CCOCC2)cc1)c1ccc(Cl)cc1	22*	-23	24	-2	-3	-4
COc1ccc(CNS(=O)(=O)CCNC(=O)c2ccc(OC)cc2)cc1	1	-1	10	0	1	0
O=[N+]([O-])c1cc(-c2csc(NCCc3nc4cc(C(F)(F)F)ccc4n3CCCO)n2)ccc1Cl	17*	-12	-4	2	21	11
CSc1ccc(/C=N/NC(=O)c2cc(O)cc(O)c2)cc1	13*	-13	-3	121	2	9
COc1ccc(OC)c(C(=O)COC(=O)c2cc(C)oc2C)c1	5	-10	14	-3	0	1
COc1ccccc1CN(C)C(=O)c1cc(-c2cc(OC)c(OC)c(OC)c2)nc2ccccc12	-1	50*	28	1	10	32
O=C(Nc1ccc(NC(=O)c2ccco2)c(Cl)c1)c1ccc2c(c1)OCCO2	31*	-8	19	-17	0	29
CC(=O)N/C(=C\c1ccccc1)C(=O)OCc1cccc(S(=O)(=O)N(C)C)c1	1	-6	6	-13	/	/
O=C(NN=C1c2ccccc2-c2ccccc21)c1ccccc1	1	16	24	19	3	59*
Cc1ccc(C(C)C)c(OCCNCCc2ccccc2)c1	-1	-21	/	-28	9	-1
O=C(N/N=C\c1cccnc1)c1cc(-c2ccc(Cl)s2)[nH]n1	23*	28	-1	43	-1	32
N#C/C(=C/c1ccc(O)c(O)c1)C(=O)NCc1ccc(Cl)cc1	3	65*	-27	-9	6	18
O=C(NCCCN1CCCCC1)c1ccc(CS(=O)c2ccc(F)cc2)o1 (stereo not drawn)	-1	-8	1	2	0	2
NNc1nc(Nc2ccc([N+](=O)[O-])cc2)nc(N2CCCCCC2)n1	0	33	10	-6	8	68*
COc1cc2ccccc2cc1C(=O)N/N=C/c1cccs1	/	2	/	/	/	/
C=CCOc1ccc(/C=C2\SC(=S)N(NS(=O)(=O)c3ccccc3)C2=O)cc1	-7	-2	-86*	-13	4	1
N#CC1=C(N)N2C(=C(C#N)C1c1cccc(Br)c1)Nc1ccccc12 (stereo not drawn)	24*	-11	16	-4	13	21
NC(COCc1ccccc1)c1csc(Nc2ccc(C(=O)NCCO)cc2)n1 (stereo not drawn)	/	12	/	/	/	/
COc1ccc(-c2nc(S(=O)(=O)c3ccccc3)c(NCCCN3CCOCC3)o2)cc1	1	-3	/	9	0	1
CCCCN(CC)C(=O)c1cc2cc3ccc(Cl)cc3nc2o1	19*	2	-15	-1	4	5
O=C1CCc2cc(S(=O)(=O)NC3CCCCC3)cc3c2N1CC3	3	3	4	-10	0	2
Cc1ccc2nc(C(C)(C)C)c(Cc3cccc(F)c3)n2c1	/	-5	/	/	/	/
CC1(NC(=O)/C=C/c2nc3ccccc3s2)CCS(=O)(=O)C1 (stereo not drawn)	0	3	/	5	-1	20
Cc1nc2cc(C(=O)O)ccc2n1-c1ccc(F)cc1F	15*	-6	24	-11	1	-3
SMILES	NR3A LBD binder	Cardio protect	AI-2 QS modul	Mot1-301 SUMO	NTR1 agonist	AHR activator
COc1ccc(Cc2noc(=O)[nH]2)cc1	/	0	/	/	/	/
COc1cc(CNC(=O)c2ccc3oc(C(C)C)nc3c2)cc(OC)c1	0	-3	19	17	3	7
Cc1ccc(Nc2nc(N/N=C/c3c[nH]c4ccccc34)nc(N3CCOCC3)n2)cc1	29*	26	34	-13	31	51*
CC(=O)N1CCN(Cc2cc(=O)oc3cc(C)cc(C)c23)CC1	/	9	/	/	/	/
COc1ccc(C(=O)NC2CCCCC2)cc1OC1CCN(C(C)C)CC1	13*	3	4	0	0	0
Cc1cc(C(=O)NC(=S)Nc2ccccc2N2CCOCC2)ccc1[N+](=O)[O-]	-6	1	26	17	4	12
COc1cccc(/C=N/NC(=O)c2ccncc2)c1OC(=O)c1ccc(Br)cc1	-3	55*	25	-1	6	3
Cc1ccc2nsnc2c1S(=O)(=O)N(Cc1cc2cccc(C)c2[nH]c1=O)CC1CCCO1 (stereo not drawn)	1	80*	0	26	4	4
CC(Cc1ccccc1)N/C=C1/CC(=O)NC1=O (stereo not drawn)	14*	-3	15	58	1	-1
CCOc1ccccc1NC(=O)/C=C/C(N)=O	1	-20	0	-29	-1	-5
C#CCOCC1CNC(=S)O1 (stereo not drawn)	/	-2	/	/	/	/
Cc1cc(Cl)ccc1NC(=O)/N=C1/NC(=O)CS1	/	-4	/	/	/	/
O=C(CSc1nc2ccccc2s1)NNC(=O)Nc1ccc(Cl)c(Cl)c1	26*	-5	3	6	6	17
Cc1cc(NC(=O)Cc2ccccc2[N+](=O)[O-])no1	-1	1	32	75	0	33
O=C(Nc1ncc2c(n1)-c1ccccc1CC2)c1cccs1	0	-2	-2	5	2	63*
CC(C)(C)NC(=O)c1cccc(NC(=O)c2ccc(NC(=O)c3ccco3)cc2)c1	9	74*	30	-11	1	-3
C/C(=N\N1CCN(c2ccccc2)CC1)c1ccccc1O	0	-4	12	23	-1	-2
Cc1nc2c(-c3ccc(Cl)cc3)cnn2c2c1CCC2	-9	-1	24	105	4	74*
O=c1cc(-c2ccc3c(c2)OCCO3)oc2ccc(Cl)cc12	12*	-12	15	-10	-1	-2
Cn1nccc1C(=O)Nc1ccc(Cl)cc1	3	6	4	-2	2	5
CC(C)(O)C#Cc1ccc(CN2CCC(n3nccc3NC(=O)C3CC3)CC2)cc1	-2	3	27	14	1	-1
COc1cccc(C(=O)COc2ccc(NC(=O)c3cccs3)cc2)c1	2	-1	-5	23	2	7
CC1(C)O[C@@H]1COc1c2ccoc2cc2oc(=O)ccc12	1	1	0	11	2	70*
COc1ccccc1C(=O)NC(=O)COC(=O)Cn1[nH]c(=O)c2ccccc2c1=O	2	84*	16	-4	2	-2
S=c1[nH]c(-c2ccccc2)cn1/N=C/c1ccc(Br)cc1	5	6	29	1	2	54*
